The record followed here is PubChem BioAssay (EPA / NIEHS).

Structures are written as SMILES. Calls of active or inactive are those of the source. Rule for the calls: active = hit-call score of the fitted dose curve at least 0.9, where 1 is the maximum; inactive = score below 0.9.

Test [1] can be described thus: ATG_PBREM_CIS: Attagene CIS-FACTORIAL HepG2 Assay for human Phenobarbital-responsive Enhancer Module (PBREM) (AID 2282955). The settings on record: HepG2 PBREM cis-reporter, Attagene multiplexed transcription; actives raise or lower the signal. In a few lines:
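Readout: reporter mRNA, fluorescent RT-PCR fragments separated by capillary electrophoresis. System: HepG2 transiently transfected with cis-regulated reporter units. Exposure: 24 h. Analysis: bidirectional, DMSO baseline.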

Test [2] deals with Paired box protein Pax-6 (Homo sapiens) (UniProt P26367). As to the kind of experiment: ATG_Pax6_CIS: Attagene CIS-FACTORIAL HepG2 Assay for human Paired Box 6 (PAX6) (AID 2282956). The settings on record: HepG2 CIS-FACTORIAL PAX6 reporter transcription, RNA readout; actives raise or lower the signal. In a few lines:
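Fluorescent RT-PCR products separated by capillary electrophoresis report PAX6-linked promoter mRNA in HepG2 cells 24 h post-dose. Curves fitted bidirectionally, DMSO as negative control.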

The nature of test [3]: ATG_PXRE_CIS: Attagene CIS-FACTORIAL HepG2 Assay for human Pregnane X Receptor Element (PXRE) (AID 2282957). The note with it: HepG2 Attagene CIS-FACTORIAL PXRE reporter, mRNA; actives raise or lower the signal. In a few lines:
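Read-out: fluorescence of reporter-specific RT-PCR products resolved by capillary electrophoresis, fitted bidirectionally relative to DMSO. Human HepG2 liver cells carried transfected cis-promoter reporter units and were exposed to chemicals for 24 h.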

Test [4] in a line: ATG_PPRE_CIS: Attagene CIS-FACTORIAL HepG2 Assay for human Peroxisome Proliferator-activated Response Element (PPRE) (AID 2282958). The note with it: HepG2 PPRE cis-element reporter, Attagene transcription factor profiling; actives raise or lower the signal. In a few lines: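 After human HepG2 hepatoma cells were transiently transfected with cis-promoter reporter constructs, they were exposed to test chemicals for 24 hours. Reporter RNA was then reverse-transcribed, PCR-amplified, FAM-labeled, HpaI-digested and quantified by capillary electrophoresis.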

A short description of test [5]: ATG_RORE_CIS: Attagene CIS-FACTORIAL HepG2 Assay for human RAR-related Orphan Receptor Element (RORE) (AID 2282959). The note with it: HepG2 Attagene cis-factorial RORE reporter, mRNA; actives raise or lower the signal. Put shortly: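 Measured here: transcript induction of a cis-regulated reporter in HepG2 cells transiently transfected via FuGene 6. After 24 h, RNA was processed by RT-PCR and fluorescent capillary electrophoresis; DMSO defined baseline activity.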

Test [6] is described as follows: ATG_Sox_CIS: Attagene CIS-FACTORIAL HepG2 Assay for human SRY-box transcription factor (SOX) (AID 2282960). The settings on record: HepG2 Attagene cis-factorial SOX reporter, mRNA; actives raise or lower the signal. Put shortly: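 Using transiently transfected HepG2 cells, reporter transcription driven by cis elements was assessed 24 h after dosing. Signal was fluorescence of capillary-separated RT-PCR products, with DMSO defining baseline activity.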

The target in test [7] is Transcription factor Sp1 (Homo sapiens) (UniProt P08047). As to the kind of experiment: ATG_Sp1_CIS: Attagene CIS-FACTORIAL HepG2 Assay for human Specificity Protein 1 (Sp1) (AID 2282961). The note with it: HepG2 Sp1 cis-reporter transcription, actives raise or lower the signal. In a few lines:
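After transient transfection of HepG2 cells with cis-promoter reporter units and 24 h chemical treatment, reporter transcripts were quantified by RT-PCR and capillary electrophoresis fluorescence. Gain- and loss-of-signal fitted against DMSO.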

Test [8] is described as follows: ATG_SREBP_CIS: Attagene CIS-FACTORIAL HepG2 Assay for human Sterol Regulatory Element Binding (SREBP) (AID 2282962). The note with it: HepG2 Attagene cis-factorial SREBP reporter, mRNA; actives raise or lower the signal. In a few lines:
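Endogenous factor activity is measured in HepG2 through multiplexed reporter units under cis-element control. Following a 24 h incubation, reporter transcripts are reverse-transcribed, PCR-amplified and sized by capillary electrophoresis; activity is fitted in both directions relative to DMSO.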

For test [9], the target named is Signal transducer and activator of transcription 3 (Homo sapiens) (UniProt P40763). Nature of the test: ATG_STAT3_CIS: Attagene CIS-FACTORIAL HepG2 Assay for human Signal Transducer and Activator of Transcription 3 (STAT3) (AID 2282963). The settings on record: HepG2, Attagene cis-factorial STAT3 reporter transcription; actives raise or lower the signal. Put shortly: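 Uses human liver HepG2 transiently carrying cis-regulated reporter transcription units. Following 24 h dosing, reporter mRNA induction was detected by RT-PCR and capillary electrophoresis, analysed bidirectionally versus DMSO.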

Test [10] in a line: ATG_TA_CIS: Attagene CIS-FACTORIAL HepG2 Assay for human TA Basal Promoter (AID 2282964). The settings on record: HepG2 Attagene CIS-factorial TA basal promoter reporter; actives raise or lower the signal. In a few lines: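 Read-out: fluorescent reporter-transcript fragments resolved by capillary electrophoresis after RT-PCR and HpaI digestion. Source: HepG2 cells carrying transiently transfected multi-reporter cis constructs, treated 24 h. Endpoint fitted bidirectionally relative to DMSO.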

Chain of Transcription factor Sp1 (Homo sapiens) (P08047 whole entry, looked up): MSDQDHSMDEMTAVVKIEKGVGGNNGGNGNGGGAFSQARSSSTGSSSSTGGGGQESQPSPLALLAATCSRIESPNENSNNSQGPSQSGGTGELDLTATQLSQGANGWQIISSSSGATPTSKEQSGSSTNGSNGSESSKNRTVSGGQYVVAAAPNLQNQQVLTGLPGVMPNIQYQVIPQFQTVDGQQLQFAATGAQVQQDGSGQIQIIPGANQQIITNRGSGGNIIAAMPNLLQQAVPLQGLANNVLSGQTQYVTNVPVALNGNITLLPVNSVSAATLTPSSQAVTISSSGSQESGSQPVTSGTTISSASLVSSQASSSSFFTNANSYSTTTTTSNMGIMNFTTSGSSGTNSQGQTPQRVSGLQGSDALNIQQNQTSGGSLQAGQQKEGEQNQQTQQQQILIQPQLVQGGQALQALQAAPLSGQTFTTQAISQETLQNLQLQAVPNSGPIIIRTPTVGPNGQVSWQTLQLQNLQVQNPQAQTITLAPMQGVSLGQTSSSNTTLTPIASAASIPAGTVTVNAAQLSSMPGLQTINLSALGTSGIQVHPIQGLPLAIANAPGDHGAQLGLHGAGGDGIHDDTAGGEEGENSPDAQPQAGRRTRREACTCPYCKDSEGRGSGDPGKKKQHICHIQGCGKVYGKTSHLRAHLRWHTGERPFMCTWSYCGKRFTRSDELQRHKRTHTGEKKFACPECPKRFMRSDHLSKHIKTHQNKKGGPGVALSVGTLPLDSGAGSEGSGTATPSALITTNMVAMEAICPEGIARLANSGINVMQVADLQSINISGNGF
Chain of Paired box protein Pax-6 (Homo sapiens) (P26367 whole entry, looked up): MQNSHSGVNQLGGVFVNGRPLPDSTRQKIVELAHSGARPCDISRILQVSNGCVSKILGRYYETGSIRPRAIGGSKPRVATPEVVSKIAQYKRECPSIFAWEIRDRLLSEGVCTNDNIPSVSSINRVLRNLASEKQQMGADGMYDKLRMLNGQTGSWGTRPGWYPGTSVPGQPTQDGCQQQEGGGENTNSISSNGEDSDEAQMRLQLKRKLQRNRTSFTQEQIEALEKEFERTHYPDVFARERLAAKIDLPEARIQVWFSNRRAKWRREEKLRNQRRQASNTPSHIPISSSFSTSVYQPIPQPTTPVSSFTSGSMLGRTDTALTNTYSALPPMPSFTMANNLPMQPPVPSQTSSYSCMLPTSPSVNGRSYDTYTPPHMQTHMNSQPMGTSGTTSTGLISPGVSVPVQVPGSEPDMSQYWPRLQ
Chain of Signal transducer and activator of transcription 3 (Homo sapiens) (P40763 whole entry, looked up): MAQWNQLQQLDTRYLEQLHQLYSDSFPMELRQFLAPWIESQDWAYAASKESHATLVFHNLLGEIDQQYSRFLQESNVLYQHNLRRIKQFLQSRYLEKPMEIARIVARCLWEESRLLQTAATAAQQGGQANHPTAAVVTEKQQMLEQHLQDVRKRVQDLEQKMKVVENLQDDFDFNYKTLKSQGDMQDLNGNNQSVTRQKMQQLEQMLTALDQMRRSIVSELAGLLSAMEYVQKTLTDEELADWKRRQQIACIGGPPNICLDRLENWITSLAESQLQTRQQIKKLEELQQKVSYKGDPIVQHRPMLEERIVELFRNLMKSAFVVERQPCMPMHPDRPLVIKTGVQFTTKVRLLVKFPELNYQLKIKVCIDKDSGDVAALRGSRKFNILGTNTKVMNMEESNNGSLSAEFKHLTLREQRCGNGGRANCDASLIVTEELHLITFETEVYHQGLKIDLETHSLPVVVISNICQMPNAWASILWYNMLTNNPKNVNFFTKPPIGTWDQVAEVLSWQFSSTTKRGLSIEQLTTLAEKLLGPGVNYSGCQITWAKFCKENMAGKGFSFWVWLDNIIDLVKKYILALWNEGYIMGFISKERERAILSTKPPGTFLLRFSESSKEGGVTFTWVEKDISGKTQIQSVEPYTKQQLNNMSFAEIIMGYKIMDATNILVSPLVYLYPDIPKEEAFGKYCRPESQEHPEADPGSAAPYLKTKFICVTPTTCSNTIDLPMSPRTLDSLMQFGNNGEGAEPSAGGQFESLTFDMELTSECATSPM

Regarding `CC(C)(C)c1cc(O)c(C(C)(C)C)cc1O`, the AC50 (as a rule, the concentration giving half of the maximal activity seen) is 61.6 µM (active) in [1]; 34.3 µM (active) in test [2]; 30.9 µM (active) in test [4]; 22.6 µM (active) in [5]; 114 µM (active) in test [6]; 65.5 µM (active) in test [7]. Further, the figures for the AC50 in test [8] and in test [10] were 7.79 µM (active) and 42.2 µM (active), respectively. Also, the call in test [3] and in test [9] was inactive.

Consider `Nc1ccc2c(c1)C(=O)c1ccccc1C2=O`, for which the result in test [1], in test [2], in test [4], in test [5], in test [6] and in test [7] was inactive. The outcome in test [8], in [9] and in test [10] was inactive. Further, the AC50 in test [3] was 26.9 µM (active).

Regarding `COCCOCCOC`, the result in test [1], in test [2], in test [3], in [4], in test [5] and in test [6] was inactive. Also, the result in [7], in test [8] and in [9] was inactive.

Regarding `CCOC(=O)CCC(=O)OCC`, the outcome in [1], in test [2], in test [4], in [5], in test [6] and in test [7] was inactive. For the same compound, the call in test [8] and in test [9] was inactive. Also, the half-maximal activity concentration (AC50) in [3] was 47.8 µM (active).

With `CCc1c(C(=O)NN2CCCCC2)nn(-c2ccc(Cl)cc2Cl)c1-c1ccc(Br)cc1`, the outcome in test [1], in test [4], in test [5], in [6], in test [7] and in test [9] was inactive. The AC50 in test [2] is 1.75 µM (active); in test [3], 0.147 µM (active); in test [8], 0.719 µM (active).

Regarding `COc1ccc2c(c1)c(CC(=O)O)c(C)n2C(=O)c1ccc(Cl)cc1`, the result in test [1], in [2], in [3], in test [5], in [6] and in test [7] was inactive. Moreover, the outcome in [8] and in [9] was inactive. For the same compound, the AC50 in test [4] is 12.5 µM (active).

As to `FC(F)(F)C(F)(F)C(F)(F)C(F)(F)C(F)(F)C(F)(F)CCI`, the result in [1], in [2], in test [3], in test [4], in test [5] and in test [6] was inactive. The outcome in test [7], in test [8] and in [9] was inactive.

Take `CN[C@H]1CC[C@@H](c2ccc(Cl)c(Cl)c2)c2ccc(S(N)(=O)=O)cc21`: the outcome in test [1], in test [2], in test [3], in test [4], in [5] and in test [6] was inactive. Further, the compound was classed as inactive in [7] and in [9]. In addition, the AC50 in test [8] was 3.7 µM (active).

Turning to `Cc1ccc(C(C)C)c(O)c1`, the outcome in test [1], in test [2], in test [4], in [5], in test [6] and in test [7] was inactive. For the same compound, the outcome in test [8], in test [9] and in test [10] was inactive. Also, in test [3], the AC50 is 34.5 µM (active).

With `COc1ccc(S(=O)(=O)N2C(=O)[C@@](c3ccccc3OC)(N3C[C@H](O)C[C@H]3C(=O)N(C)C)c3cc(Cl)ccc32)c(OC)c1`, the AC50 in [1] is 17.1 µM (active); in test [2], 64.1 µM (active); in [3], 0.0584 µM (active); in test [4] it was 76.8 µM (active); in test [5], 28.5 µM (active); in test [6], 122 µM (active). Moreover, in test [10], the AC50 is 46.6 µM (active). In addition, the compound was classed as inactive in [7], in [8] and in test [9].

For `CC(=O)OC/C=C(\C)CCC=C(C)C`, the outcome in test [1], in test [2], in test [4], in test [5], in test [6] and in [7] was inactive. In addition, the compound was classed as inactive in test [8], in test [9] and in test [10]. For the same compound, in test [3], the AC50 is 48.3 µM (active).

Take `CC(=O)C(C)=CC1C(C)=CCCC1(C)C` (stereo not drawn): the result in test [1], in [2], in test [4], in test [5], in [6] and in test [7] was inactive. For the same compound, the call in test [8] and in test [9] was inactive. In test [3], the AC50 is 22.9 µM (active).

Regarding `Cc1nc(-c2ccc3c(c2)CCN(CCC2CCC(NC(=O)/C=C/c4ccc(F)cc4)CC2)CC3)no1` (stereo not drawn), the outcome in test [1], in test [2], in [3], in [4], in test [5] and in test [6] was inactive. In addition, the result in [7], in test [8], in test [9] and in test [10] was inactive.

For `CC1(C)NC(=O)NC1=O`, the outcome in test [1], in [2], in test [4], in [5], in test [6] and in test [7] was inactive. For the same compound, the outcome in test [8], in [9] and in test [10] was inactive. For the same compound, the AC50 in test [3] was 25.7 µM (active).

As for `CC=Cc1ccc(O)c(OC)c1`, the outcome in test [1], in test [2], in [4], in test [5], in [6] and in [7] was inactive. Further, the compound was called inactive in [8], in test [9] and in test [10]. For the same compound, the AC50 in test [3] was 26.1 µM (active).

With `Cc1ccc(C)c(C)c1`, the result in test [1], in test [2], in test [4], in test [5], in [6] and in test [7] was inactive. The compound was classed as inactive in test [8] and in test [9]. The AC50 in test [3] is 27.5 µM (active).

With `CC1=C(/C=C/C(C)=C/C=C/C(C)=C/CO)C(C)(C)CCC1`, the result in [1], in test [6], in test [7], in [8] and in [9] was inactive. Besides, the AC50 in test [2] was 49.1 µM (active); in test [3], 0.464 µM (active); in test [4], 47.6 µM (active); in test [5], 27.9 µM (active).

Turning to `Cc1ccc(N(C)C)cc1`, the outcome in [1], in test [2], in test [4], in test [6], in test [7] and in test [8] was inactive. Moreover, the call in test [9] and in [10] was inactive. Also, the AC50 in [3] was 27.4 µM (active).

With `CCCCCCCCCCCCCO`, the outcome in [1], in test [3], in test [4], in test [6], in test [7] and in [8] was inactive. The call in [9] and in [10] was inactive. The AC50 in test [2] is 34.3 µM (active).

Take `Oc1ccc2c(c1)OC[C@@H](N1CCC(O)(c3ccc(F)cc3)CC1)[C@H]2O`: the AC50 in [1] was 43.2 µM (active); in test [2], 63.7 µM (active); in test [3] it was 13.7 µM (active); in test [5] it was 50 µM (active). Also, the compound was classed as inactive in test [4], in test [6], in test [7], in [8] and in test [9].
